Cycloheximide cs = Cycloheximide Counterscreen for Small Molecule Inhibitors of Shiga Toxin. 300,000 tested, 12% active. max response, %. cell reporter, cycloheximide protein synthesis inhibition counterscreen; in the data active = max response mostly above about 13%, no sharp cut-off; inactive = mostly below about 14%; note: read at 38.3 µM for the half of the compounds with a filed dose; 0% is about no effect
Lassa entry inh = qHTS for Inhibitors of binding or entry into cells for Lassa Virus | 300,000 tested, 1.2% active | AID 540256, 2011 | Potency, µM (doses to about 37.9 µM), without a hit: top-dose activity change, negative = inhibition, hits mostly inhibitors | Lassa virus pseudotype entry inhibition, cell reporter; calls by dose curve; tested in HEK293 cells; note: potency is the fitted concentration of half-maximal effect; % is set by controls: 0 for no effect and ±100 for the full control effect; nearly all actives have a fitted effect of over 50% in size
Shiga toxin inh = A qHTS for Small Molecule Inhibitors of Shiga Toxin; inhibition, % at 38.7 µM; Vero cells, Shiga toxin protein synthesis inhibition reporter; 290,000 tested, 9.2% active; in the data active = inhibition mostly above about 28%, no sharp cut-off; inactive = mostly below about 43%; note: 0% is about no effect
Marburg entry inh = qHTS for inhibitors of binding or entry into cells for Marburg Virus; Marburg virus pseudotyped entry inhibition, cell reporter; Potency, µM (top dose mostly 37.8 µM), without a hit: at the highest dose activity change, negative = inhibition, actives largely listed as inhibitors; 300,000 tested, 1.8% active; AID 540276, 2011; calls by dose curve; tested in HEK293 cells; note: potency is the fitted concentration of half-maximal effect; % is set by controls: 0 for no effect and ±100 for the full control effect
* hit, by the source's call; ? = inconclusive; · = no result given; [ ] = another dose, or the depositor's remark. Sampled rows, rich in hits. Any-hit rate of the full collection: about 12%.

SMILES	Cycloheximide cs	Lassa entry inh	Shiga toxin inh	Marburg entry inh
COc1ccc(C2CC(=O)N(C)c3ccccc3S2)cc1 (centres undefined)	38*	-2%	124*	2%[46.1 µM]
O=C(Cn1nnc2ccccc21)OCC(=O)c1ccccc1	-3	-1%	13	14%
CCC(=O)N1CCN(c2ccc(NC(=O)c3cc4ccccc4o3)cc2Cl)CC1	17*	?	-3	11µM*
F/C(COc1ccc2c(c1)[nH]c1ccccc12)=C1/CN2CCC1CC2	36*	·	57*	·
CCn1c2ccccc2c2cc(NC(=O)N3CCOCC3)ccc21	32*	4%	85*	5%
O=C1c2ccccc2C(=O)N1c1ccc(Cc2ccncc2)cc1	15*	5%[46.1 µM]	38	-12%[46.1 µM]
Cc1cccn2c(CNCC3OCCc4ccccc43)c(C(=O)N3CCCCC3)nc12 (centres undefined)	-1	-38%	-17	10µM*
O=C(N/N=C/c1sc(=O)[nH]c1-[n+]1ccccc1)c1ccccc1[O-]	10	18%[46.1 µM]	20	?
O=S(=O)(N1CCOCC1)n1c(Cc2ccccc2)nc2ccccc21	6	11%	1	-1%
Cc1ccc(C)c(N2CCN(C3CCCC(C)C3)CC2)c1 (centres undefined)	-1	?	-8	5µM*
COCCn1c(-c2ccc(OC)cc2)nc2ccccc21	16*	6%	-1	?
COC(=O)N1C(=O)[C@@](CC(C)C)(c2ccccc2)N1C(=O)OC	16*	·	17	·
COc1cccc(NC(=S)N2CCCC2c2ccc(OC)c(OC)c2)c1 (centres undefined)	33*	14%[46.1 µM]	52*	?
COc1ccc(-c2cc3nc(C)c(CCC(=O)Nc4ccccc4C(C)=O)c(C)n3n2)c(OC)c1	·	-21%[46.1 µM]	·	-10%[46.1 µM]
CC(C)(C)c1ccc(CSc2nc3c(c(=O)[nH]2)CCCC3)cc1	·	10%[46.1 µM]	·	-6%[46.1 µM]
COc1ccc(-c2csc(Nc3ccccc3)n2)cc1	29*	?	97*	?
NC1=NN=C(c2ccc3c(c2)OCCO3)CS1	-1	7.1µM*	24	11µM*
COCCCN1C(=O)c2ccc(C(=O)N3CCN(c4ccccc4OC)CC3)cc2C1=O	-2	·	10	·
Fc1ccc(N=C2NN=C(c3cc(F)ccc3F)CS2)cc1	54*	?	69*	?
O=C(CSc1nccn1Cc1ccccc1)NCc1ccccc1	6	4%	49	23%
CCc1c(C)[nH]c(C(=O)OCc2ccccc2)c1C	28*	·	81*	·
CN(C)S(=O)(=O)c1cc(NC(=O)CN2CCN(c3ccccc3F)CC2)ccc1Cl	-3	?	-6	-2%[46.1 µM]
COc1ccc(N2CCN(CCCNC(=O)c3sc4ncccc4c3-n3cccc3)CC2)cc1	·	-7%[46.1 µM]	·	·
CC1(C)CC(=O)C2=C(C1)Nc1ccccc1N=C2	50*	·	85*	·
COCCn1c(C)cc(C(=O)CSc2nc(C)nc3sc4c(c23)CCC4)c1C	·	10µM*	·	3.7µM*
SMILES	Cycloheximide cs	Lassa entry inh	Shiga toxin inh	Marburg entry inh
CCc1ccccc1NC(=O)CN(C)C(=O)CSc1nc2cc(Cl)ccc2s1	-4	-3%	12	14%
COc1ccccc1NC(=S)Nc1ccc2cn[nH]c2c1	16*	3%	47*	6%[46.1 µM]
CCCCOC(=O)c1ccc(NC(=O)c2cnccn2)cc1	18	3%	10	-1%[46.1 µM]
COc1cc(C)ccc1OCc1cc(C(=O)N2CCN(C)C[C@@H]2c2ccccc2)no1	42*	·	67*	·
O=C(Nc1ccc2c(c1)CCC2)c1ccc(F)cc1	30*	?	0	11µM*
O=C(NCc1cccnc1)C(=O)c1c[nH]c2ccccc12	-3	·	-3	·
O=C(O)c1ccc(/C=N/Nc2ncc(C(F)(F)F)cc2Cl)cc1	1	24%[46.1 µM]	10	0%[46.1 µM]
COc1ccccc1Nc1nc2ccc(Cl)cc2nc1-n1nc(C)cc1C	·	10%[46.1 µM]	·	10%[46.1 µM]
CC1(C)C(=O)Nc2ccccc2N1C(=O)CSc1nc(-c2ccccc2)cs1	16*	6%	29	?
CCCOC(=O)c1ccc(S(N)(=O)=O)o1	1	3%	-10	4%
Cc1ccc(N(CC(=O)Nc2cccc(F)c2)S(=O)(=O)c2cccs2)cc1	·	10%[46.1 µM]	·	3%[46.1 µM]
CCCCOc1ccccc1C(=O)NNC(=S)NC(=O)c1ccccc1[N+](=O)[O-]	-1	-29%[46.1 µM]	-14	?
CC(NCc1ccc(-c2ccccc2)cc1)C(O)c1ccccc1 (centres undefined)	-8	4.6µM*	-18	?
COCCn1c(-c2ccccc2)nc2oc3ccccc3c(=O)c2c1=O	-2	-11%	11	-28%
Cc1ccc2c(c1)c1c(n2CC(O)CN2CCCCCC2)CCCC1 (centres undefined)	-2	?	-2	6.3µM*
COc1cc(NC(=O)c2cccc([N+](=O)[O-])c2C)ccc1NC(=O)c1ccco1	19*	?	72*	?
COc1cccc(-c2csc(N3CCN(C(=S)Nc4cccc(C)c4)CC3)n2)c1	18*	·	41	·
CC1CN/C(=C\C(=O)c2ccccc2)C(=O)N1 (centres undefined)	44*	?	79	?
CC(C)CCn1c(Sc2nc3ccccc3o2)nc2c1c(=O)[nH]c(=O)n2C	73*	-19%	69*	?
CC(C)C(=O)Nc1cccc(-c2cn3ccsc3n2)c1	15	16%	15	18%
CN=c1scc(-c2ccccc2F)n1/N=C/c1ccc(O)c(O)c1O	-14	?	-43	?
COc1ccc(Cc2nnc(SCC(=O)Nc3ccccc3C#N)o2)cc1	1	11%	-21	12%
CC1CCC(NC(=O)CN2C(=O)c3cccnc3Oc3ccc(Cl)cc32)CC1 (centres undefined)	16*	?	28	?
O=C(Nc1ccc(-n2ccc(C(F)(F)F)n2)cc1)Nc1cccc(Cl)c1	31*	·	50*	·
Cc1c(N/C(=N/S(=O)(=O)c2ccccc2)c2ccc(Cl)cc2)c(=O)n(-c2ccccc2)n1C	3	4%	-4	10%
SMILES	Cycloheximide cs	Lassa entry inh	Shiga toxin inh	Marburg entry inh
Cc1cc(C(=O)CSc2ccccc2)cc(C)c1O	61*	25%[46.1 µM]	71*	?
CC(=O)/C(=C/N(C)C)C(=O)Nc1ccc(Cl)cc1Cl	21	0%[46.1 µM]	16	-11%[46.1 µM]
CC/C(=N\NC(=O)Nc1ccccc1)c1ccccc1	19*	-26%	37	3%
CCn1cnc2sc(C(=O)N(Cc3ccc(N(C)C)cc3)Cc3ccco3)c(C)c2c1=O	-1	?	14	5µM*
CC12CCC3C(CCC4(O)CC(O)CCC34C=O)C1(O)CCC2C1=CC(=O)OC1 (centres undefined)	·	0.71µM*	·	0.45µM*
CCC/C(=N/NC(=O)c1ccc2c(c1)OCO2)c1cccs1	96*	2%	89*	?
COc1ccccc1C(=O)NNC(=O)c1ccccc1Br	13*	·	·	·
COc1ccc(/C=C/C(=O)c2cc(Br)ccc2O)cc1OC	-3	·	9	·
Cc1ccccc1N=C1NC(=O)CS1	-10	14%	-6	0%
C=CCSc1nc(=O)n2ccc(C)cc2n1	28*	21%	37	33%[46.1 µM]
